In PubChem BioAssay AID1476 (National Center for Advancing Translational Sciences (NCATS), 2009) one finds max response, negative = inhibition and Potency data, which are given here for 88 compounds.

The whole screen tested about 200,000 compounds, of which about 4,500 (2.2%) were called active. About 12% were inconclusive and are not listed. Calls come from the whole dose curve; as a rule, active = well fitted inhibition curve with a large enough effect; inconclusive = small, poorly fitted or top-dose-only effect, or effect the other way; inactive = flat fitted curve, though single readings scatter. Only a selection was taken, and actives are over-represented in it overall.
Potency is the fitted concentration of half-maximal effect.

Chain of Cruzipain (Trypanosoma cruzi) (P25779 123-467 limits assumed): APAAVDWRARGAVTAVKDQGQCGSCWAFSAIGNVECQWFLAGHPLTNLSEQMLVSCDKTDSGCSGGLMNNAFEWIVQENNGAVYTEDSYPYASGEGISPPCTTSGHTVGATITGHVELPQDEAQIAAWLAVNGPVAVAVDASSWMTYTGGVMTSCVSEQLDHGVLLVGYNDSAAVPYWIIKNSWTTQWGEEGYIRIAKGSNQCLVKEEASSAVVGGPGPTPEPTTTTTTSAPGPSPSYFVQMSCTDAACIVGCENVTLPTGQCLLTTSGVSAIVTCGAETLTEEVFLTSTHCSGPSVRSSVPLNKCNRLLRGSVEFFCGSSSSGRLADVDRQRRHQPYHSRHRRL

The test concerns the target Cruzipain (Trypanosoma cruzi) (UniProt P25779). Put plainly: qHTS Assay for Promiscuous and Specific Inhibitors of Cruzain (without detergent).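 For max response, negative = inhibition: plate controls were enzyme without inhibitor for no effect and buffer without enzyme for full effect.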 Note: nearly all actives have a fitted effect of over 40% in size. To be noted: purified cruzain, Z-FR-AMC fluorescence, no detergent. Summed up:
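Detergent-free condition (0.00005% Triton X-100) in acetate buffer pH 5.5 with DTT. 1.5 nM enzyme and compound were pre-mixed 15 min, then 2 uM Z-FR-AMC substrate added; reaction progress from fluorescence change between first and third reads (60 s).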
For `O=S(=O)(c1ccccc1)c1nc(-c2ccc(Cl)cc2Cl)oc1N1CCCCC1`, the max response, negative = inhibition was -16.2% (inactive).
For `COc1ccccc1-c1cc(C(=O)N2CCCCC2)no1`, the max response, negative = inhibition was -9.93% (inactive).
With `O=C(CN1CCc2ccccc21)NC(c1ccccc1)c1ccccc1`, the Potency was 25.1 µM (active).
Regarding `N#CC1=C(SCc2ccc(C#N)cc2)N=C(N)C(c2nc(-c3ccccc3)cs2)C12CCCCC2` (stereo not drawn), the Potency was 10 µM (active).
Consider `CC(C)c1cc(C(N)=O)c(NC(=O)c2cccc(COc3ccc(Br)cc3)c2)s1`, for which the Potency was 5.01 µM (active).
The same measure, in the same setting: in the case of `COC(=O)c1sccc1N/N=C(\C)c1ccc(F)c(Cl)c1` it was 20 µM (active).
Consider `Cn1nc(-c2ccccc2)c(CSc2cccc(Cl)c2)c1Cl`, for which the max response, negative = inhibition is 2.52% (inactive).
Regarding `CCOC(=O)c1c(NC(=S)NC(=O)/C=C/c2cccs2)sc(C)c1C`, the Potency was 10 µM (active).
On to `Cc1cccc(NC(=O)CSc2nc3c([nH]c4ccccc43)c(=O)n2-c2cc(C)cc(C)c2)c1`, for which the max response, negative = inhibition was -19.8% (inactive).
With `Nc1ncc(S(=O)(=O)Nc2ccc(OC(F)(F)F)cc2)cn1`, the max response, negative = inhibition was -3.7% (inactive).
As for `O=C(c1cn(-c2ccccc2)nc1-c1cccnc1)N1CCCCC1`, the max response, negative = inhibition was -0.942% (inactive).
Take `Cc1ccc(-n2ncc3c(N4CCC(C(N)=O)CC4)ncnc32)cc1`: the max response, negative = inhibition is 17.2% (inactive).
Take `COc1ccc(CCNC(=O)CCc2c(C)nc3c(c(C)nn3-c3ccc(C)c(C)c3)c2C)c(OC)c1OC`: the max response, negative = inhibition was 0.259% (inactive).
In the case of `COC(=O)CN(C(=S)Nc1ccc(Cl)cc1)C1CC(=O)N(c2ccc(OC)cc2)C1=O` (stereo not drawn), the max response, negative = inhibition is -5.17% (inactive).
Consider `O=C(Nc1ccccc1)c1nnsc1S(=O)(=O)c1ccc(Cl)cc1`, for which the max response, negative = inhibition was -8.46% (inactive).
Regarding `COc1ccccc1N1CCN(C(=O)c2cc(-c3ccc(Cl)c(Cl)c3)on2)CC1`, the Potency was 25.1 µM (active).
For the compound `COc1ccc(-c2[nH]c3c(c2-c2c(-n4cccc4)n(C)c(=O)n(C)c2=O)c(=O)n(C)c(=O)n3C)cc1`, the max response, negative = inhibition was -3.26% (inactive).
Same read-out and setting: as for `CCOC(=O)C1CCCN(C(=O)c2ccc(-n3ccc4ccccc43)s2)C1` (stereo not drawn), the figure is 13.4% (inactive); as for `Cc1cccc(N2C(=O)c3cccnc3C2=O)c1`, -4.26% (inactive); as for `Cc1cccc(OCCCC(=O)Nc2sc3c(c2C(N)=O)CCC(C)C3)c1` (stereo not drawn), 14.1% (inactive).
Same read-out and setting: in the case of `Cc1ccc(NC(=O)CSc2nc3ccccc3c3nc(CCn4cncc4C)nn23)cc1F` it was 6.2% (inactive); in that of `COc1ccccc1NC(=O)CCC(=O)N1CC(C)Oc2ccc(C)cc21` (stereo not drawn), -1.12% (inactive).
For `CCN(c1ccc(Cl)cc1)S(=O)(=O)c1nnc(NC(=O)c2ccco2)s1`, the max response, negative = inhibition is 3.14% (inactive).
Consider `Cc1cc(C)n(-c2c(F)c(F)c(COC(=O)c3ccccc3)c(F)c2F)n1`, for which the max response, negative = inhibition was 2.62% (inactive).
Still for that read-out and setting: as for `Cc1ccccc1CNC(=O)c1ccc(NC(=O)N2CCCCc3ccccc32)cc1`, the figure is -9.89% (inactive).
As to `Cc1cc(C)cc(NS(=O)(=O)c2cc3c(cc2C)NC(=O)CO3)c1`, the max response, negative = inhibition is 6.94% (inactive).
In the case of `Cc1cc(F)ccc1NC1(c2ccccc2)C(=O)c2ccccc2C1=O`, the max response, negative = inhibition is -5.27% (inactive).
For `COc1cccc(NC(=O)C(C)Oc2ccccc2)c1` (stereo not drawn), the max response, negative = inhibition was 2.56% (inactive).
On to `O=C(COc1ccc(Cl)cc1)Nc1ccccc1OCc1cc(=O)n2ccccc2n1`, for which the max response, negative = inhibition was -0.406% (inactive).
In the case of `CCOC(=O)c1c(C)oc2nc(C)nc(N(CC(C)C)CC(C)C)c12`, the max response, negative = inhibition was -3.29% (inactive).
`CCN(CC)CCNC(=O)c1cc2c(=O)oc3ccc(C)cc3c2s1`: the max response, negative = inhibition was -5.21% (inactive).
Regarding `CCOc1ccc(C2C(C(=O)Nc3ccc(Cl)cc3)=C(C)Nc3nc(C(F)(F)F)nn32)cc1` (stereo not drawn), the max response, negative = inhibition was 3.69% (inactive).
For `COc1ccc(C2CC(c3ccccc3)=NN2C(=O)CSc2nccc(=O)[nH]2)cc1` (stereo not drawn), the max response, negative = inhibition was -19% (inactive).
Consider `Cc1ccccc1-n1c(=O)c2ccccc2n(Cc2ccc(F)cc2)c1=O`, for which the max response, negative = inhibition is 6.2% (inactive).
Regarding `O=C(NCCc1ccccc1)c1ccc2c(c1)N(Cc1ccc(F)cc1)C(=O)c1ccccc1S2(=O)=O`, the max response, negative = inhibition was 2.91% (inactive).
`Cc1c(Cl)cccc1NC(=O)C1CCCN(C(=O)c2cnn(-c3ccccc3)c2-n2cccc2)C1` (stereo not drawn): the max response, negative = inhibition is 17.7% (inactive).
`Cc1ccc(S(=O)(=O)N2CCC(Oc3ccc(-n4cnnn4)cc3)CC2)cc1`: the max response, negative = inhibition is 8.75% (inactive).
Same read-out and setting: as for `Cc1ccccc1CN1C(=O)c2ccccc2Sc2ccc(C(=O)NCCCN3CCOCC3)cc21`, the figure is -3.52% (inactive); as for `Cc1cccc(-n2c(SCC(N)=O)nc3c(c2=O)C2(CCCCC2)Cc2ccccc2-3)c1`, -0.318% (inactive).
On the same count and under the same terms, in the case of `COc1ccccc1-c1nc(C(F)(F)F)c(OC)o1` it was -2.62% (inactive).
For the compound `O=C1CCCC2=C1C(c1ccccc1)n1c(s/c(=C/c3cccc(F)c3)c1=O)=N2` (stereo not drawn), the max response, negative = inhibition was -0.66% (inactive).
Regarding `CC(=O)COc1ccc2c(-c3ccccc3)cc(=O)oc2c1`, the max response, negative = inhibition was 2.99% (inactive).
Turning to `COc1ccc(C(=O)Nc2ncc3c(n2)-c2ccccc2CC3)cc1`, the max response, negative = inhibition is -8% (inactive).
With `O=C(CC1C(=O)N(c2ccccc2)C(=O)N1CCc1cccs1)Nc1ccc(F)cc1` (stereo not drawn), the max response, negative = inhibition was 2.56% (inactive).
Take `CCCS(=O)(=O)c1ncc(Cl)c(C(=O)Nc2scc(-c3ccccc3)c2C(=O)OCC)n1`: the max response, negative = inhibition was -26.6% (inactive).
`CCCSc1ncc(Cl)c(C(=O)Nc2sc3c(c2C(=O)NCCOC)CCCC3)n1`: the max response, negative = inhibition is -6.84% (inactive).
Consider `CCOC(=O)c1c(NC(=O)c2ccc(S(=O)(=O)N(CC)CC)cc2)sc2c1CCCCC2`, for which the max response, negative = inhibition was 8.24% (inactive).
In the case of `O=C(CCCCn1c(=O)[nH]c2ccccc2c1=O)NCc1ccc2c(c1)OCO2`, the max response, negative = inhibition is 8.55% (inactive).
As to `CCn1c2ccccc2c2cc(NC(=O)COC(=O)c3cc(S(=O)(=O)N4CCCCC4)ccc3Cl)ccc21`, the Potency is 6.31 µM (active).
Regarding `O=C(COc1ccc2ccccc2c1)N1CCN(C(=O)c2cccs2)CC1`, the max response, negative = inhibition was 12.1% (inactive).
Take `COc1ccc([N+](=O)[O-])cc1NC(=O)CCc1ccccc1`: the max response, negative = inhibition is -3.31% (inactive).
As for `Cc1nc2cnc(Nc3ccccc3)nc2n(Cc2ccc(F)cc2)c1=O`, the max response, negative = inhibition was -10.9% (inactive).
In the case of `CN(c1ccccc1)c1ccc(/C=c2\s/c(=C(/C#N)C(=O)C(C)(C)C)n(Cc3ccco3)c2=O)cc1`, the Potency is 3.16 µM (active).
Regarding `N#CC1=C(SCc2ccccc2)NC(=O)C(C#N)C12CCCC2` (stereo not drawn), the max response, negative = inhibition was -1.74% (inactive).
With `CC(=O)c1cccc(NC(=O)c2nc(-c3ccccc3)n(-c3cccc(C)c3)n2)c1`, the max response, negative = inhibition was -26.5% (inactive).
For `COc1ccc(C(=O)Cc2cnn(-c3ccccc3)c2)c(O)c1`, the max response, negative = inhibition is 4.15% (inactive).
The same measure, in the same setting: as for `Cc1ccc(-n2ncc(C(=O)N(C)Cc3ccccc3)c2-n2cccc2)cc1`, the figure is 19.8% (inactive); as for `CCOC(=O)C1CCN(C(=O)CSc2c3c(nc4ccc(Cl)cc24)CCCC3)CC1`, -19.6% (inactive); as for `CCCC12CN3CC(CCC)(CN(C1)C3c1c[nH]c3ccc(OC)cc13)C2=O` (stereo not drawn), 15.7% (inactive).
For `CCOc1ccc(-n2c(SCC(=O)NCc3ccccc3)nc3n[nH]c(C)c3c2=N)cc1`, the max response, negative = inhibition was 6.06% (inactive).
Same read-out and setting: in the case of `Cc1cc(C)cc(NC(=O)CSc2nc(=O)n(CCN3CCOCC3)c3c2CCC3)c1` it was -7.74% (inactive); in that of `Cc1ccc(NC(=O)COc2ccc(-n3ccnc3)cc2)cc1Cl`, 3.27% (inactive); in that of `CCN(CC)c1nn2c(=O)c(C(=O)NCCc3ccccc3)cnc2s1`, -4.42% (inactive).
`CCCCSc1ncnc2c1sc1nc(N3CCOCC3)c3c(c12)CCCC3`: the max response, negative = inhibition is 3.5% (inactive).
In the case of `COc1ccc(CNC(=O)c2cc3c(=O)[nH]c4ccccc4c3s2)cc1`, the max response, negative = inhibition was -0.0351% (inactive).
As for `O=C(Nc1ccc(Cl)c(Cl)c1)N1CC=C(c2ccccc2)CC1`, the Potency was 31.6 µM (active).
Consider `O=C1OC(/C=C/c2ccccc2)=NC/1=C/c1ccco1`, for which the Potency is 3.16 µM (active).
With `CCCSc1ncc(Cl)c(C(=O)Nc2c(C(=O)Nc3ccccc3)oc3ccccc23)n1`, the max response, negative = inhibition was -6.15% (inactive).
Same read-out and setting: as for `CC1CCc2noc(NC(=O)c3ccc([N+](=O)[O-])cc3)c2C1` (stereo not drawn), the figure is 3.94% (inactive).
Regarding `Cc1[nH]nc(-c2ccc(OCc3cnn(-c4ccccc4)c3)cc2O)c1Oc1ccc(Cl)cc1`, the Potency is 10 µM (active).
Regarding `CCOc1ccc(NC(=O)CSc2c3c(nc4ccccc24)CCCC3)cc1`, the max response, negative = inhibition was 1.83% (inactive).
As for `CCS(=O)(=O)N1Cc2ccccc2CC1C(=O)Nc1nc2ccc(F)cc2s1` (stereo not drawn), the Potency was 12.6 µM (active).
Turning to `COc1ccccc1C1=Nc2cccc3cccc(c23)N1`, the Potency is 12.6 µM (active).
`CCn1cc(CCC(=O)NCc2ccc(F)cc2)c2ccccc21`: the max response, negative = inhibition is -13.6% (inactive).
For the compound `COc1ccc(-c2nc3c4ccccc4n(CC(=O)Nc4ccc(C(C)=O)cc4)c(=O)n3n2)cc1`, the max response, negative = inhibition is 12.6% (inactive).
Consider `Cc1ccc(C(=O)NNC(=O)c2cc3cc4ccccc4nc3s2)cc1`, for which the Potency is 15.8 µM (active).
Consider `CCCN(CCC)CCCNC(=O)Cn1cc2c(n1)-c1c(oc(C(=O)N3CCCC3)c1C)CC2`, for which the max response, negative = inhibition is 2.15% (inactive).
For `Clc1cccc(N=C2NN=C(c3ccc4c(c3)OCCO4)CS2)c1`, the Potency was 10 µM (active).
On to `Cn1c(=O)c2c(SCC(=O)N3CCc4ccccc43)nc(-c3ccc(Cl)cc3)nc2n(C)c1=O`, for which the max response, negative = inhibition is 16.5% (inactive).
`COc1ccc(-c2csc(NC(=O)CCCc3cccs3)n2)cc1`: the Potency is 10 µM (active).
`CC1=CC(=C(C#N)c2nc3ccccc3s2)C=C(C)N1c1ccc(F)cc1F`: the Potency is 31.6 µM (active).
As to `COc1ccc(NS(=O)(=O)c2cc3c4c(c2)CC(=O)N4CCC3)cc1Cl`, the max response, negative = inhibition was -28.2% (inactive).
Take `Cc1ccc(NC2(C#N)C(=O)Nc3ccccc32)cc1` (stereo not drawn): the max response, negative = inhibition was -4.74% (inactive).
On to `Cc1cccc(NC(c2cccc(F)c2)c2ccc3ccc(C)nc3c2O)n1` (stereo not drawn), for which the max response, negative = inhibition is 9.47% (inactive).
As to `CCCOC(=O)c1c(NC(=O)c2cnn3c2NC(c2ccccc2)CC3C(F)(F)F)sc2c1CCCC2` (stereo not drawn), the Potency is 5.01 µM (active).
Turning to `COc1cc(NC(=O)CCNC(=O)Cn2ccc3ccccc3c2=O)cc(OC)c1OC`, the max response, negative = inhibition is -10.9% (inactive).
For `COC(=O)c1ccccc1NC(=O)Cn1c(=O)cc(C)c2c(C)nn(-c3cccc(Cl)c3C)c21`, the max response, negative = inhibition was 1.01% (inactive).
With `Cc1ccc(-n2nc(C)c(C(=O)O)c2-n2cccc2)cc1`, the max response, negative = inhibition is 1.25% (inactive).
